Compounds with a hit are over-represented: about 0.8% of the library has one in this group of screens.
PGK inhibitor: blocks T. brucei phosphoglycerate kinase; P07378; PGK/GAPDH coupled, Kinase-Glo luminescence, 60 min; Potency, µM (top dose mostly 57.5 µM), for the others: top-dose activity change, negative = inhibition, hits mostly inhibitors; 380,000 compounds, 0.043% hits; also: potency is read from the fitted curve at half-maximal effect; % is scaled to controls: 0 for no effect and ±100 for the full control effect; nearly all actives have a fitted effect of over 60% in size
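Luminescent ATP detection (Kinase-Glo Plus) follows a 60-minute room-temperature incubation, with wells lacking PGK as controls. Buffer: 100 mM TEA (pH 7.6), 5 mM MgCl2, 0.01% Tween-20. Coupling enzyme GAPDH (100 nM final) supplies unstable 1,3-BPG in-well.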
PI4K2A inh: blocks human PI4K2A kinase activity. activity change, negative = inhibition, % at 76.9 µM. purified PI4K2A, ADP-Glo luminescence, 1 h; active compounds read low. Q9BTU6. 420,000 compounds, 0.13% hits; in the data active = activity change below about -50%; inconclusive = mostly about -30% to -49%;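 also: -100% = wells without enzyme as full effect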
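PI4K2A activity was measured by ADP-Glo luminescence: enzyme (4 ug/mL stock) and phosphatidylinositol (1.2 mM stock) in Tris pH 7.5/MgCl2/EGTA/Triton X-100 buffer were reacted with ATP (300 microM stock) for one hour at ambient temperature.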
TDP1 block: blocks human tyrosyl-DNA phosphodiesterase 1. Q9NUW8. recombinant TDP1, AlphaScreen DNA substrate cleavage. Potency, µM (series often up to 130 µM), inactives show at the top dose activity change, negative = inhibition, actives largely listed as inhibitors. 350,000 compounds, 0.28% hits; also: potency is read from the fitted curve at half-maximal effect; % is scaled to controls: 0 for no effect and ±100 for the full control effect; nearly all actives have a fitted effect of over 40% in size
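Tdp1 1 nM final; 15 min RT w/ cpd; substrate 15 nM, 5 min; beads 10 ug/ml, 10 min; AlphaScreen read. Neg ctrl: no enzyme.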
APEX1 inh: APE1 (human) endonuclease inhibition; P27695; 350,000 compounds, 0.35% hits; Potency, µM (top dose mostly 65.8 µM), without a hit: top-dose activity change, negative = inhibition, hits mostly inhibitors; recombinant APE1, TAMRA/BHQ-2 abasic DNA cleavage fluorescence;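 also: potency is read from the fitted curve at half-maximal effect; plate controls were vehicle for no effect and reference inhibitor for full effect; nearly all actives have a fitted effect of over 55% in size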
Target sequence (P27695 whole entry, looked up): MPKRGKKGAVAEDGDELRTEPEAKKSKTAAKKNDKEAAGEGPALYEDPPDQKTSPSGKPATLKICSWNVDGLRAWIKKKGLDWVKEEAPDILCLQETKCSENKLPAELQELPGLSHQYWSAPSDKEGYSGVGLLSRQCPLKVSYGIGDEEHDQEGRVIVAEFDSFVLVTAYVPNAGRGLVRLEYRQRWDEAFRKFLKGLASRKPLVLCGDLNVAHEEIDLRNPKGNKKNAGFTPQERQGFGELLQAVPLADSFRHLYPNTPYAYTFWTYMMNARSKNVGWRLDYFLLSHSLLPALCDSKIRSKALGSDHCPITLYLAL
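Activity was derived from the fluorescence gain between first and third kinetic reads (60 s intervals, ex 525/em 598 nm) after 50 nM THF-abasic TAMRA/BHQ-2 duplex was added to 0.75 nM APE1 preincubated 15 min with compound.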
Tb PFK inh-1: blocks T. brucei phosphofructokinase; T. brucei PFK, ADP-Glo luminescence; O15648; Potency, µM (series often up to 57.5 µM), without a hit: at the highest dose activity, negative = inhibition, actives largely listed as inhibitors; 330,000 compounds, 0.17% hits;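 also: potency is read from the fitted curve at half-maximal effect; 0% = uninhibited 1x PFK enzyme wells and -100% = no-enzyme wells; nearly all actives have a fitted effect of over 60% in size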
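PFK 1.25 nM, F6P 0.5 mM, ATP 0.1 mM, 0.1 M TEA pH 8.0, 5 mM MgCl2, 0.01% Tween20, 0.1% BSA; 45 min RT. ADP-Glo readout. qHTS titration up to 57 uM; curves fitted, compounds curve-classed.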
FEN1 inh: human FEN1 inhibition; P39748; Recombinant FEN1 flap cleavage, fluorescence, 15 min; Potency, µM (top dose mostly 114 µM), for inactives: top-dose activity change, negative = inhibition, most hits filed as inhibitors; 390,000 compounds, 0.35% hits; also: potency is read from the fitted curve at half-maximal effect; % is scaled to controls: 0 for no effect and ±100 for the full control effect; nearly all actives have a fitted effect of over 65% in size
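Steps: FEN1 (10 nM) dispensed; compound added by pin tool; 15 min at room temperature; substrate added to 50 nM final; reads at 0 min and 15 min; data normalized and fitted (four-parameter Hill).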
Tb PFK KinaseGlo: Tb phosphofructokinase inhibition, orthogonal luminescence | Tb PFK enzyme, ATP depletion, Kinase-Glo Plus luminescence | 1,100 compounds, 47% hits | AID 504636 | shares compounds with Tb PFK inh-1 | Potency, µM (series often up to 57.5 µM), for inactives: at the highest dose inhibition; calls by dose curve; also: potency is read from the fitted curve at half-maximal effect; nearly all actives have a fitted effect of over 60% in size
Tb PFK inh-2: T. brucei PFK enzyme inhibition, hit validation | shares compounds with Tb PFK inh-1 | purified T. brucei PFK, ADP-Glo luminescence, 45 min | Potency, µM (top dose mostly 57.5 µM), inactives show at the highest dose activity change, negative = inhibition, actives largely listed as inhibitors | 1,100 compounds, 41% hits | AID 504637;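 also: potency is read from the fitted curve at half-maximal effect; plate controls were full PFK enzyme control for no effect and no enzyme control for full effect; nearly all actives have a fitted effect of over 60% in size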
* hit, by the source's call; i = inactive; ? = inconclusive; / = not tested or not shown; [ ] = remark or other dose. Unless noted, calls follow the shape of the dose curve; as a rule, active = well fitted curve in the direction sought with a large enough effect; inconclusive = small, poorly fitted or top-dose-only effect, or another doubt; inactive = no such curve, though single readings can be large; an effect the other way counts as inactive or inconclusive.

SMILES	PGK inhibitor	PI4K2A inh	TDP1 block	APEX1 inh	Tb PFK inh-1	FEN1 inh	Tb PFK KinaseGlo	Tb PFK inh-2
Cn1cccc1/C=C1/SC(=S)N(CC(=O)O)C1=O	-2%	-3	-8%	-6%	?	1%	-28%	?
CCOc1ccc(NC(=O)c2c(O)[nH]c(=O)[nH]c2=O)cc1	0%	-2	/	/	/	14%	/	/
O=C(Cn1ncc2c3ccccc3n(Cc3ccc(F)cc3)c2c1=O)N1CCC2(CC1)OCCO2	6%	-10	5%	15%	-1%	1%	/	/
CN(C)c1cc(Cl)c2nonc2c1N	-5%	-57*	5%	?	?	?	21µM*	?
ClCC(Cl)Cl	/	/	2%	0%	/	/	/	/
O=C(CN1CCOCC1)Nc1ncc(Cc2cccc(Cl)c2)s1	/	1	-3%	-5%	?	12%	?	?
COc1ccccc1C(=O)NCC(=O)OCC(=O)Nc1ccc2[nH]c(=O)[nH]c2c1	1%	0	0%	4%	27µM*	-4%	?	?
N#CC(O)c1ccccc1 (configuration not stated)	/	/	13%	4%	/	/	/	/
CCn1c(C)c(CS(=O)(=O)c2ccccc2)[nH]c1=O	-1%	5	3%	12%	?	9%	-24%	?
CCN1CCN(Cc2cc(Br)cc(Br)c2O)CC1	16%	-5	7%	-12%	-4%	-3%	/	/
Clc1ccc(CNCCCSc2ncccn2)cc1Cl	8%	3	/	55%	15µM*	6%	19µM*	19µM*
CC[C@H](C)[C@H](NC(=O)[C@@H](N)Cc1ccc(O)cc1)C(=O)NCC(=O)N[C@@H](CO)C(=O)N[C@@H](CCCN=C(N)N)C(N)=O	/	/	6%	-4%	/	/	/	/
CCCCC(=O)Cl	/	/	8%	1%	/	/	/	/
O=C(COc1ccc(Br)cc1)Nc1ccc(Cl)cc1C(=O)c1ccccc1	-8%	9	-2%[12.3 µM]	/	/	0%	/	/
CS(=O)(=O)NN1C(=O)c2ccccc2NC1c1cc2ccccc2nc1Cl (configuration not stated)	-2%	-2	2%	4%	21µM*	-17%	9.5µM*	24µM*
COc1ccc(OCC(=O)OCC(=O)Nc2ccc3[nH]c(=O)[nH]c3c2)cc1	-10%	-5	0%	-11%	30µM*	-18%	?	?
O=c1cnn(Cc2ccc(Cl)c(Cl)c2)c2ccccc12	-3%	5	0%	15%	?	-2%	12µM*	24µM*
CCc1cccc(C)c1NC(=O)COC(=O)CNS(=O)(=O)/C=C/c1ccccc1	-5%	-3	3%	3%	?	7%	?	27µM*
O=C(COc1ccc(Cl)cc1)Nc1ccc2[nH]ncc2c1	-1%	2	/	10%	?	-2%	17µM*	24µM*
O=C(N/N=C/c1sc2ccccc2c1O)c1cccc2ccccc12	i	7	8%	?	?	-11%	-25%	?
Cc1ccc(NC(=O)COc2ccc(Cl)cc2Cl)cc1S(=O)(=O)N1CCOCC1	-1%	0	-4%	-2%	?	-7%	?	?
COC(=O)COc1ccc(Cl)cc1Cl	/	/	9%[56.1 µM]	-1%	/	/	/	/
COc1ccc(S(=O)(=O)N2CCOCC2)cc1NC(=O)COC(=O)Cc1ccccc1	7%	-2	0%	13%	-1%	12%	/	/
CCn1c(O)c(C=NCc2ccccc2)c(=O)[nH]c1=S	5%	-1	1%	6%	0%	-9%	/	/

Compound activity from PubChem BioAssay.
